This note sets out measurements from PubChem BioAssay (NCI).

About 83,000 compounds went through this panel and 20% of them were active in at least one assay; those are over-represented in the sample as a whole.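 Single-dose data. Exposure time 48 hours. Values below 10 considered active.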 A number with no mark means an inactive call. Activity calls are given as the source filed them.

The experiment relates to MDA-MB-468 breast. Put plainly: NCI-60 one-dose screen, 48 h (100 = growth as untreated, 0 = no growth, -100 = all killed). The settings on record: 10 µM unless noted.
With `CN1C(=O)C2(SCC(C(=O)NCC(=O)OC(C)(C)C)N2C(=O)C2CCCCC2)c2ccccc21` (configuration not stated), the growth is 104%.
The value for `COC1OCC(OS(=O)(=O)c2ccc(C)cc2)C(OC(=O)c2ccccc2)C1OC(=O)c1ccccc1` (configuration not stated) was 13%; that for `CN1C(=O)N(C)C2Nn3c(s/c(=C4\C(=O)N(CCc5ccccc5)c5ccccc54)c3=O)=NC21` (configuration not stated) was 39%.
The value for `COc1ccc(C2OCC(C)(C)CO2)cc1OC` was 92.4%; that for `O=C(NCCO)Nc1ccc(-c2nc(N3CCOCC3)c3cccn3n2)cc1` was -24.2% (active).
The figure for `O=C(Nc1ccc(Oc2ccc(NC(=O)Nc3ccc([N+](=O)[O-])cc3)cc2)cc1)Nc1ccc([N+](=O)[O-])cc1` is -3.83% (active); for `CCCCN(CCCC)CCc1c(C)cc(C)c(CCN(CCCC)CCCC)c1O` it is 0.281% (active); for `O=C(/C=C(/C=C/c1ccc2[nH]ccc2c1)OB(F)F)/C=C/c1ccc2[nH]ccc2c1` it is -57% (active).
On to `COc1ccc(C2=NNC(c3ccc(Oc4nc5c(c(=O)n(C)c(=O)n5C)n4C)c(OC)c3)C2)cc1` (configuration not stated), for which the growth was 89.5%.
On to `Cc1ccccc1NC(=O)NC(CC(N)=O)c1ccc2c(c1)nc(-c1cccc(Oc3ccc(C(C)(C)C)cc3)c1)n2CCCN1CCCCC1C` (configuration not stated), for which the growth was -78.8% (active).
The figure for `CCC(C)c1c(N)n(S(=O)(=O)c2ccc(C)cc2)oc1=O` (configuration not stated) is 109%; for `FC(F)(F)Oc1cccc(-c2cc(NCCCCCCNc3cc(-c4cccc(OC(F)(F)F)c4)nc4ccc(N5CCCC5)cc34)c3cc(N4CCCC4)ccc3n2)c1` it is -68.1% (active).
The figure for `COc1ccc(-c2nocc2-c2cccs2)cc1` is 97%; for `COC(=O)[C@H](CC(C)C)NC(=O)NC(=O)NC(=O)CI` it is 75.9%; for `CCN1CCN(CC(=O)N2c3cccc4cccc(c34)N(C(=O)CN3CCN(CC)CC3)C2c2cn(-c3ccccc3)nc2-c2cccc([N+](=O)[O-])c2)CC1` it is -47.8% (active).
The figure for `Cc1nc(N)sc1C(=O)NCCO` is 96.8%.
With `COc1ccccc1/C=C/C(=O)c1nnn(-c2ccc(F)cc2)c1C`, the growth was 38.2%.
`COC(=O)C(Cc1ccccc1)n1cc(COc2nc(Cl)nc(Nc3ccc(Cl)cc3)n2)nn1` (configuration not stated): the growth was 69.1%.
Turning to `O=C1C(Nc2ccc(Br)cc2)=C(I)C(=O)c2ncccc21`, the growth was -81.4% (active).
The value for `O=C(Nc1nc(C(=O)N2CCN(C(c3ccccc3)c3ccccc3)CC2)cs1)c1ccc(NC2CCCCC2)c([N+](=O)[O-])c1` was 104%.
The figure for `COc1ccc2c(c1)C(Br)=C(CCO)C2c1ccccc1` (configuration not stated) is -40.2% (active); for `COc1c(CCC[P+](c2ccccc2)(c2ccccc2)c2ccccc2)cc2c(c1OC)OCO2` it is -28% (active); for `CCOC(=O)CC(C#N)(CC(=O)OCC)C(=O)OCC` it is 96.9%.
The value for `NC(=O)c1ccc(C2C3=C(CCCC3=O)OC3=C2C(=O)c2ccccc2C3=O)cc1` (configuration not stated) was -30.6% (active).
On to `COc1cccc(-c2nc3sccn3c2/C=C/C(=O)c2ccc(C(F)(F)F)cc2)c1`, for which the growth was 75.6%.
The figure for `NS(=O)(=O)c1ccc(CCN2C(=O)/C(=C\c3ccccc3)C=C2c2ccc(Cl)cc2)cc1` is 103%; for `Oc1ccc(Br)cc1/C=N/NC(=S)NC12CC3CC(CC(C3)C1)C2` it is 46.8%.
The value for `NS(=O)(=O)c1ccc(N/C=C/C(=O)c2cc3ccccc3oc2=O)cc1` was 90.4%; that for `CNC(=O)c1cncc(Cn2nc(C)c(NC(=O)c3ccc(COc4ccc(C(F)(F)F)cc4C)cc3)c2C)c1` was 10.7%; that for `O=C(/C=C/c1ccc(Cl)cc1)c1ccc(Cl)cc1` was 88.3%.
The figure for `COc1ccc(-c2nn(-c3ccc(NC(=O)c4ccc(Cl)c(C(F)(F)F)c4)cc3)cc2-c2ccncc2)cc1Cl` is 9.51% (active); for `Cc1ccc(-c2cc(-c3cccc4ccccc34)n3c(n2)nc2ccccc23)cc1` it is 70.4%; for `CN(C)/C(N)=N/N=C(\c1ccccc1)c1ccccn1` it is 95.8%.
Turning to `N#C/C(=C\c1ccc(-c2ccc(F)cc2)o1)c1nc(-c2ccco2)cs1`, the growth is -47.2% (active).
As for `COc1ccc(-c2nc3sccn3c2/C=C/C(=O)c2cc(OC)c(OC)c(OC)c2)cc1OC`, the growth is -13.4% (active).
The figure for `O=C(CSc1nc2ccc([N+](=O)[O-])cc2[nH]1)Nc1cccc(C(F)(F)F)c1` is -8.14% (active); for `CC(C)(C)OC(=O)N1C/C(=C\c2ccccc2)C(=O)/C(=C/c2ccccc2)C1` it is 112%.
